ELG1 DNA repair = blocks ELG1-dependent DNA repair in HEK293T cells. Potency, µM (doses to about 46.1 µM), usual class: inhibitors. actives 2.3% (n = 330,000). AID 504467. HEK293T ELG1-luciferase reporter, luminescence, 16 h; DNA damage induced by 5-fluorouridine; further: nearly all actives have a fitted effect of over 55% in size
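Reporter activity after DNA damage by 5-fluorouridine is monitored. Compound-treated cells incubate 16 hr at 37 °C, then ONE-Glo is added for 30 min before luminescence reading.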
VP16 counter = inhibits Gal4-VP16 luciferase reporter, ROR gamma counter-screen. actives 3.5% (n = 310,000). Potency, µM (doses to about 53.6 µM), most hits filed as inhibitors. Drosophila S2 Gal4-VP16 UAS-luciferase, luminescence, 20 h;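 further: Gal4-VP16 expression switched on by copper sulfate through the metallothionein promoter; nearly all actives have a fitted effect of over 50% in size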
RORg inh = ROR gamma (mouse) transcription inhibition. P51450. Drosophila S2 Gal4-RORgamma UAS-luciferase reporter, 20 h. Potency, µM (titrated, usually from 53.6 µM), most hits filed as inhibitors. actives 5.4% (n = 310,000). AID 2551; further: nearly all actives have a fitted effect of over 60% in size
Target sequence (P51450 whole entry, looked up, the tested form may be a part): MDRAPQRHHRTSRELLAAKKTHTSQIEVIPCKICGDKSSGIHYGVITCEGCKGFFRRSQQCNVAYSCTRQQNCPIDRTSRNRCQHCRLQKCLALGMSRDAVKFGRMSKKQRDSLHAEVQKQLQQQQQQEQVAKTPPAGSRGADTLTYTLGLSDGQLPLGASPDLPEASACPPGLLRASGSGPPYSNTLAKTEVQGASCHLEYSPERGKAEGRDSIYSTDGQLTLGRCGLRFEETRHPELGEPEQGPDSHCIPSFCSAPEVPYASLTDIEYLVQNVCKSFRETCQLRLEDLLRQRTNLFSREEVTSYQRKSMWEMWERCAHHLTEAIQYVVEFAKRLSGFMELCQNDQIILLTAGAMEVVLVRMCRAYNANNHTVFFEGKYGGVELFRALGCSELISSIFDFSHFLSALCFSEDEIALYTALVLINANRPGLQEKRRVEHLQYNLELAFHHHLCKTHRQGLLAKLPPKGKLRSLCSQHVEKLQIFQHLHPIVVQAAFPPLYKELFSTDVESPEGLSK
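Luciferase reporter read in Schneider cells carrying Gal4-RORγ (mouse) and UAS-Photinus luciferase; cells given compound 1 h before 700 uM copper sulfate induction, then incubated 20 h at ambient temperature.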
SW480 rereplic = induces DNA re-replication in SW480 colon adenocarcinoma cells; SW480 DNA re-replication, Hoechst DNA content imaging, 48 h; Potency, µM (top dose mostly 46.1 µM), hits mostly activators; actives 1.8% (n = 340,000); further: nearly all actives have a fitted effect of over 55% in size
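SW480 cells exposed to compounds for 48 hr at 37 C, 5% CO2, then Hoechst-stained 40 min. Nuclear DNA content imaged by fluorescence scanning (405 nm excitation, 500-530 nm emission); re-replication scored as increased high-intensity nuclei.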
MCF10A rerep = DNA re-replication induction in MCF 10a cells. MCF 10A DNA re-replication, Hoechst nuclear intensity, 48 h. Potency, µM (doses to about 46.1 µM), actives largely listed as activators. actives 2.9% (n = 350,000); further: nearly all actives have a fitted effect of over 50% in size
Hits are given with their value; n = inactive; u = inconclusive; x = not tested or not shown; [ ] = another dose, or the depositor's remark. Hits are enriched below; roughly 10% of the tested compounds scored in any of these assays. The call rests on the fitted dose curve; in most records, active means well fitted curve in the direction sought with a large enough effect; inconclusive means small, poorly fitted or top-dose-only effect, or another doubt; inactive means no such curve, though single readings can be large; an effect the other way counts as inactive or inconclusive.

SMILES | ELG1 DNA repair | VP16 counter | RORg inh | SW480 rereplic | MCF10A rerep
COc1ccc(OC)c(CCNC(=O)Cn2sc3nc(C)cc(C)c3c2=O)c1 | n | n | n | x | x
Cc1ccc(C(=O)N/N=C/c2cc(Br)ccc2O)cn1 | u | 1.12µM | 2.51µM | n | n
CCc1ccc(OCC(=O)Nc2cccc3nsnc23)cc1 | n | n | n | n | n
CCC(C)n1c(=O)c2sccc2n2c(CCCC(=O)N3CCC(C(N)=O)CC3)nnc12 (stereo unspecified) | n | n | n | n | n
COc1ccccc1Nc1ncnc2c1c(C)c(C)n2CCCN(C)C | n | n | n | 21µM | u
c1ccc(-c2csc3ncnc(NCCCN4CCOCC4)c23)cc1 | u | n | n | n | n
CCc1nnc(NS(=O)(=O)c2ccc(NC(=O)c3ccccc3OC)cc2)s1 | n | n | n | n | n
Cc1ccc(C2CC(c3ccccc3)=NN2C(=S)Nc2ccccc2)o1 (stereo unspecified) | u | n | n | 12µM | 5.2µM
CCOC(=O)Cc1nnc(NC(=O)c2ccccc2OC)s1 | n | n | n | n | n
COc1ccc(NC(=O)c2c[nH]c(=O)n(-c3ccc(C)c(C)c3)c2=O)c(OC)c1 | x | x | x | n | n
CCCCCc1ccc(OCCCC[n+]2cccc(C)c2)c(CCCCC)c1 | n | n | n | u | u
COc1cccc(CN(C)Cc2cc(=O)oc3cc(O)c(Cl)cc23)c1 | n | n | n | u | 21µM
COc1ccc(C(=O)Nc2ccccc2NC(=O)c2ccc(OC)cc2)cc1 | x | x | x | n | n
Cc1c(Cl)c(-c2n[nH]c(=S)n2CC(C)C)nn1C | n | u | 12.6µM | n | n
O=C(COc1ccc(C(=O)c2ccc(F)cc2)cc1)NCc1ccc(F)cc1 | u | n | n | 14.6µM | 1.46µM
CCCCCc1ccc(OCCCC[n+]2ccccc2)c(CCCCC)c1 | 13µM | n | u | u | 23µM
COc1ccc(-c2cc(C(=O)Nc3cc(S(=O)(=O)N4CCOCC4)ccc3N3CCOCC3)c3ccccc3n2)cc1 | 4.1µM | n | n | n | 2.3µM
COc1ccc(NC(=O)c2ccccn2)cc1OC | u | n | n | n | n
O=C(Cc1cccc(NC(=O)C2CCN(C(=O)C3CCC3)CC2)c1)Nc1cccc(C(=O)N2CCOCC2)c1 | x | x | x | n | n
Cc1cc(/C=C2\C(=N)N3N=C(c4ccco4)SC3=NC2=O)c(C)n1Cc1ccccc1 | n | n | n | n | 21µM
Cc1ccc(/C=N/NC(=S)NC(C)C)o1 | n | 2.8µM | 1.4µM | n | n
Cc1ccc(NC(=O)C2CC(=O)N(c3ccc4c(c3)OCCO4)C2)nc1 (stereo unspecified) | n | x | x | n | n
O=C(NC1CCCc2ccccc21)c1ccc(F)cc1F (stereo unspecified) | n | n | n | n | n
O=C(c1ccco1)N1CCN(c2nc(C3CC3)nc3c2nnn3Cc2ccccc2Cl)CC1 | u | u | u | n | n
CC(Sc1nn(-c2ccccc2)c(=S)s1)C(=O)NCC1CCCO1 (stereo unspecified) | n | x | x | n | n
SMILES | ELG1 DNA repair | VP16 counter | RORg inh | SW480 rereplic | MCF10A rerep
O=C(NCc1ccccn1)c1cc(-c2ccc(-c3ccccc3)cc2)nc2ccccc12 | u | n | u | n | u
Cc1cc(NC(=O)CN2CCN(c3ccccc3O)CC2)no1 | u | n | u | n | n
Cc1ccc(C2CC(=O)C=C(NCc3ccccc3)C2)cc1 (stereo unspecified) | n | n | n | 23µM | 21µM
CC(C)(C)c1nnc2sc(SCC(=O)c3ccccc3)nn2c1=O | n | x | n[0.365 µM] | n | u
CCc1cc[n+](CC(=O)Nc2ccc(Cl)cc2Cl)cc1 | n | n | n | n | n
CC(=O)c1sc(-c2ccc(F)cc2)cc1NS(=O)(=O)c1ccc(C)cc1 | 18µM | n | n | n | n
NC(=O)COC(=O)CCCSc1nc2ccccc2s1 | n | 13µM | 7.9µM | n | n
COc1ccc(CCNC(=O)C/C(C)=N/NC(=O)COc2ccc(C)cc2Br)cc1OC | n | n | n | n | n
C[C@H]1CC[C@H]2C(=O)N3[C@H](c4ccccc4Br)[C@@H](C)CC[C@H]3C(=O)N2[C@@H]1c1ccccc1Br | u | n | u | u | u
NC(=S)NN=C(c1ccccc1)c1ccccc1 | n | u | 7.1µM | n | n
C/C(=N/NC(=O)c1cccc(C)c1)c1c(O)cc(C)oc1=O | u | 3.5µM | u | n | n
NNC(=O)/C(=N/Nc1ccccc1)S(=O)(=O)c1ccc(Cl)cc1 | n | u | u | u | u
O=C(c1ccc(Cl)cc1)N1N=CCC1(O)c1ccc(Cl)cc1 (stereo unspecified) | n | u | u | u | n
COc1ccc(CNC(=O)CCC(=O)n2ncc3cc(C)ccc32)cc1 | n | n | n | n | n
Oc1ccc(/C=N/NC(=S)N2CCOCC2)cc1 | n | u | 1.1µM | u | u
CC1CCC2(CC1)NC(=O)N(CC(=O)N1CCN(S(=O)(=O)c3ccc4c(c3)CCC4)CC1)C2=O (stereo unspecified) | n | x | x | n | n
O=C(Nc1ccccc1F)C1COc2ccccc2O1 (stereo unspecified) | u | n | n | n | n
Cc1cccc(NC(=O)c2ccc(CN3CCc4ccccc4C3)cc2)c1C | u | n | n | n | 23µM
Cc1cccc(NC(=O)CNC(=O)CN2C(=O)NC3(CCCCC3C)C2=O)c1C (stereo unspecified) | n | x | x | n | n
CC(C)OCCCNC(=O)C1CCN(S(=O)(=O)N2CCCC2)CC1 | n | n | n | n | n
C=C1CCC2C(C)(CO)C(O)CCC2(C)C1C/C=C1\C(=O)OCC1O (stereo unspecified) | x | n | 12.6µM | x | x
CCN(CC)CCOCCOC(=O)C(CC)(CC)c1ccccc1 (tested in a mixture with another compound) | x | n | n[10 µM] | n | 30µM
CCCn1c(-c2ccccc2)cc(SC)c(C#N)c1=O | n | n | n | 5.8µM | n
O=C1CCCN1CCC1CCN(C2CC(=O)N(Cc3ccc(N4CCCC4=O)cc3)C2=O)CC1 (stereo unspecified) | n | u | 7.1µM | n | n
Cc1ccc(S(=O)(=O)N(C)C)cc1NC(=S)NC(=O)C12CC3CC(CC(C3)C1)C2 | n | 7.1µM | 7.1µM | n | n
SMILES | ELG1 DNA repair | VP16 counter | RORg inh | SW480 rereplic | MCF10A rerep
O=C(c1ccc2c(=O)n(Cc3ccc(Cl)cc3)c(=S)[nH]c2c1)N1CCCC1 | n | u | 5µM | n | u
CCN(C(=O)Cn1c(=O)oc2ccccc21)c1c(N)n(Cc2ccccc2)c(=O)[nH]c1=O | n | x | x | n | n
Oc1ccc2c(c1)OCC1(O)Cc3cc(O)c(O)cc3C21 (stereo unspecified) | x | 5.6µM | 0.71µM | u | n
O=C(Nc1ccc(C(=O)N2CCOCC2)cc1)Nc1cccc2ccccc12 | u | n | n | n | n
O=C(c1cc(Br)ccc1Cl)N1CCN(c2ccc(N3CCOCC3)nn2)CC1 | n | x | x | n | u
CC[C@@]1(C(=O)OC)N[C@H](CN(C)C(=O)NC(C)C)[C@@H]2C(=O)N(C)C(=O)[C@@H]21 | n | x | x | n | n
CCCN1C(=O)C(O)(C2CC(=O)CC(C)(C)O2)c2ccccc21 (stereo unspecified) | n | n | n | 16µM | u
Oc1ccc(N=Nc2cccc(C(F)(F)F)c2)cc1C=Nc1ccc(N2CCOCC2)cc1 | n | n | n[10 µM] | u | 5.8µM
Cc1cnc(CNc2ccnc(-c3ccccc3CN(C)C)n2)cn1 | x | n | n | x | x

Bioassay records: PubChem, National Center for Advancing Translational Sciences (NCATS)
